The list is not random: actives were taken first. Their share in the collection is about 2.4%.
D2 ag-1: Beta-Arrestin HTS for Positive Allosteric Modulators of the Human D2 Dopamine Receptor: Agonists | DiscoveRx PathHunter D2 beta-arrestin, luminescence, 90 min; 100% = 57 uM dopamine signal | activation, % (test concentration not listed) | 0.084% of 360,000 active; in the data active means activation above about 40%
Target sequence (P14416 whole entry, looked up): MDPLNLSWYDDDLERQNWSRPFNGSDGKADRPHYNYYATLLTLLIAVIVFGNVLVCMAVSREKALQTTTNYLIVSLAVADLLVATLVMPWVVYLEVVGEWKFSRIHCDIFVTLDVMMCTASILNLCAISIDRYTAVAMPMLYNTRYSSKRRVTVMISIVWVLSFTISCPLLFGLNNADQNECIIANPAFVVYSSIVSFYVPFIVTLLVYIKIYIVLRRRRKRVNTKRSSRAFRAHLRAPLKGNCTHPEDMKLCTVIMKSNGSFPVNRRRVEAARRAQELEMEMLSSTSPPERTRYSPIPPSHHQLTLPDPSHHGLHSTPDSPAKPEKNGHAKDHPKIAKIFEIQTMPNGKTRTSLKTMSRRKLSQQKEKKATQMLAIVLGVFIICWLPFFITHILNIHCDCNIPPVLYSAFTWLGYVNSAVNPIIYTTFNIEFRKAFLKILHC
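Agonist mode: compounds alone added to overnight-plated D2 PathHunter cells for 90 min at 37 C, with 57 uM final dopamine (EC100) defining full response. Beta-arrestin recruitment detected by chemiluminescent reagent, read after 1 h at ambient temperature.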
D2 PAM-1: HTS Assay for Positive Allosteric Modulators of the Human D2 Dopamine Receptor: Primary Screen for Potentiators. potentiation, % at 10 µM. 0.34% of 340,000 active. AID 485347, 2010. D(2) dopamine receptor (Homo sapiens), P14416. HEK293 T-REx D2, calcium flux, EC20 dopamine potentiation;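 active means potentiation over 3 SD above the plate norm, cut at about 30% in these data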; further: 0% is about no effect
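Using a no-wash calcium dye in inducible, force-coupled HEK293 Trex cells expressing D2, we tracked fluorescence each second for 180 s after compound, then for 180 s after EC20 dopamine to detect augmented signalling.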
D2 antagonist: HTS Assay for Allosteric Antagonists of the Human D2 Dopamine Receptor: Primary Screen for Antagonists. 2% of 340,000 active. HEK293 TREx D2 cells, calcium flux, dopamine EC80. inhibition, % at 10 µM. D(2) dopamine receptor (Homo sapiens), P14416. AID 485344, 2010; in the data active means inhibition above about 30%; inactive means below that, where a call was filed; further: 0% is about no effect
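HEK293 T-REx D2 cells, tet-induced, calcium dye no-wash. Cpd pintool add, 180 s kinetic, then EC80 DA, 180 s kinetic. Ca flux read.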
D2 PAM-2: Beta-Arrestin HTS for Positive Allosteric Modulators of the Human D2 Dopamine Receptor: Potentiators; D(2) dopamine receptor (Homo sapiens), P14416; DiscoveRx D2 beta-arrestin cells, luminescence, 90 min; 100% = 57 uM dopamine signal; potentiation, % (concentration not given with the values); 0.23% of 360,000 active; AID 624464, 2012; in the data active means potentiation above about 50%
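PathHunter D2 cells, attached overnight at 37 deg C, received compound in DMSO plus dopamine at EC20 (50 nM final) for 90 min at 37 deg C. Beta-arrestin recruitment was read as luminescence after 1 h with detection reagent at ambient temperature.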
D2 ag-2: HTS Assay for Allosteric Agonists of the Human D2 Dopamine Receptor: Primary Screen for Agonists; D(2) dopamine receptor (Homo sapiens), P14416; HEK293 T-REx D2 cells, calcium flux agonist mode; activation, % at 2 µM; 0.53% of 340,000 active; AID 485358, 2010;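 active means activation over 3 SD above normal in the single-dose calcium agonist read, cut at about 30% in these data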; further: 0% is about no effect
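Agonism scored from kinetic calcium signal (1 read/sec, 180 s) following compound pin transfer, after a 10 s baseline. Cells: HEK293 Trex line expressing inducible D2 receptor coupled to calcium, dye-loaded after overnight culture at 30 C.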
Numbers without * were called inactive; ! = a repeat was not active.

Results for CS(=O)(=O)Cc1ccc(C(=O)NC2CCN(Cc3ccccc3)C2)cc1 (stereo not drawn) ?
D2 ag-1: 2; D2 PAM-1: -11; D2 antagonist: 27; D2 PAM-2: -11; D2 ag-2: 0

How did Cc1ccc(NC(=O)CSc2nncs2)cc1Cl do in these assays?
D2 ag-1: -2; D2 PAM-1: -19; D2 antagonist: 48*; D2 PAM-2: -19; D2 ag-2: 3

Results for c1ccc(-c2cnn3c(-c4ccccc4)c(-c4ccccc4)nc3n2)cc1 ?
D2 ag-1: -3; D2 PAM-1: -12; D2 antagonist: 39*; D2 PAM-2: -9; D2 ag-2: 137*

What do the screens show for `COc1ccc(C/C(N)=N/n2cnnc2)cc1Cl`?
D2 ag-1: 0; D2 PAM-1: 6; D2 antagonist: 1; D2 PAM-2: 9; D2 ag-2: 1

What do the screens show for `CCn1c(=O)cc(OCC(=O)NCCCN2CCC(C)CC2)c2ccccc21`?
D2 ag-1: -3; D2 PAM-1: -16; D2 PAM-2: -27

How did COc1cc(C2c3c(oc4ccccc4c3=O)C(=O)N2c2ccccn2)cc(OC)c1OC (stereo not drawn) do in these assays?
D2 PAM-1: 5

What do the screens show for `Cc1ccccc1C(=O)NC(CC(C)C)C(=O)NN1C(=O)c2ccccc2C1=O` (stereo not drawn)?
D2 ag-1: -3; D2 PAM-1: -3; D2 antagonist: 30*; D2 PAM-2: 3; D2 ag-2: 0

How did O=C(CCCN1CCOCC1)c1ccc2c(c1)OCCO2 do in these assays?
D2 ag-1: 1; D2 PAM-1: 2; D2 antagonist: -7; D2 PAM-2: -22; D2 ag-2: 0

Results for COc1ccc([N+](=O)[O-])cc1NC(=O)C(C)OC(=O)CN1C(=O)C2CC=CCC2C1=O (stereo not drawn) ?
D2 ag-1: -1; D2 PAM-1: -11; D2 antagonist: -11; D2 PAM-2: -2; D2 ag-2: 0

What do the screens show for `CCCCC(=NCCc1c(C)[nH]c2ccc(OC)cc12)C1=C(O)CC(c2ccccc2)CC1=O` (stereo not drawn)?
D2 ag-1: 2; D2 PAM-1: 33*; D2 antagonist: -13; D2 PAM-2: -20; D2 ag-2: 6

What do the screens show for `N#Cc1ccccc1NC(=O)CN1CCN(c2ccccn2)CC1`?
D2 ag-1: 8; D2 PAM-1: -4; D2 antagonist: -2; D2 PAM-2: -1; D2 ag-2: 10

Results for CC1CCCC(NC(=O)CC2Nc3ccccc3NC2=O)C1C (stereo not drawn) ?
D2 ag-1: -2; D2 PAM-1: 0; D2 antagonist: 30*; D2 PAM-2: -5; D2 ag-2: 0

What do the screens show for `CCn1cc(S(=O)(=O)CC(=O)Nc2ccc3c(c2)OCCO3)c2ccccc21`?
D2 ag-1: 12; D2 PAM-1: 7; D2 antagonist: 11; D2 PAM-2: 53*; D2 ag-2: -1

How did O=C(Nc1ccc(F)c(Cl)c1)C1CCCN(c2cnccn2)C1 (stereo not drawn) do in these assays?
D2 ag-1: 1; D2 PAM-1: 32*!; D2 antagonist: 8; D2 PAM-2: -30; D2 ag-2: 0

What do the screens show for `N/C(=N\OC(=O)c1ccccc1Br)c1cccc([N+](=O)[O-])c1`?
D2 ag-1: inconclusive; D2 PAM-1: 8; D2 antagonist: -7; D2 PAM-2: inconclusive; D2 ag-2: -1

How did CCn1ncc(/C=C2/SC(=S)NC2=O)c1C do in these assays?
D2 ag-1: -2; D2 PAM-1: -12; D2 antagonist: 12; D2 PAM-2: -13; D2 ag-2: 33*

Results for CCOC(=O)N1CCC(NC(=O)c2ccc(Cl)cc2)CC1 ?
D2 ag-1: -4; D2 PAM-1: -6; D2 antagonist: 2; D2 PAM-2: -13; D2 ag-2: 0

Results for COCCN1C[C@@H](CO)O[C@@H](n2cnc3c(N4CCCC4)ncnc32)C1 ?
D2 ag-1: 1; D2 PAM-2: 15

How did COc1cc(C)c(S(=O)(=O)NCc2ccc3c(c2)OCO3)cc1C do in these assays?
D2 ag-1: -3; D2 PAM-1: -19; D2 antagonist: 32*; D2 PAM-2: -8; D2 ag-2: 0

What do the screens show for `COC(=O)c1c(NC(=O)c2ccco2)sc2c1CCC2`?
D2 ag-1: -6; D2 PAM-1: 30*; D2 antagonist: 2; D2 PAM-2: 5; D2 ag-2: -3

Results for CC1(C(=O)O)CCCN(C(=O)c2ccc(OC(F)F)cc2)C1 (stereo not drawn) ?
D2 ag-1: -3; D2 PAM-2: 0

What do the screens show for `O=C(c1ccco1)N1CCN(C(=O)c2ccco2)CC1`?
D2 ag-1: -2; D2 PAM-2: -4

How did COc1ccc(C(=O)N/C(=C\c2cc(OC)c(OC)cc2[N+](=O)[O-])C(=O)NCCO)cc1 do in these assays?
D2 ag-1: 0; D2 PAM-1: -12; D2 antagonist: 39*; D2 PAM-2: 2; D2 ag-2: 1

Results for CCOc1ccc(/C=C2/C(=O)N(c3ccc(OC)cc3)C(=S)N2CC(=O)OC)cc1OCC ?
D2 ag-1: -4; D2 PAM-1: -2; D2 antagonist: 17; D2 PAM-2: 10; D2 ag-2: 1

What do the screens show for `N/C(=N\OS(=O)(=O)c1ccc(Cl)cc1)c1ccncc1`?
D2 ag-1: inconclusive; D2 PAM-1: 0; D2 antagonist: 1; D2 PAM-2: 67*; D2 ag-2: 1

How did Cc1nn(C)c(C)c1NC(=S)Nc1ccc(S(=O)(=O)Nc2ncccn2)cc1 do in these assays?
D2 ag-1: 0; D2 PAM-1: 1; D2 antagonist: 31*; D2 PAM-2: -3; D2 ag-2: 1

Results for Cc1ccc2[nH]c3c(c2c1)CN(C)CC3 ?
D2 ag-1: -3; D2 PAM-1: -30; D2 antagonist: 31*; D2 PAM-2: -36; D2 ag-2: 2

Results for Cc1cnc(C)c(Nc2nc(C(N)Cc3ccc(Cl)cc3)cs2)n1 (stereo not drawn) ?
D2 ag-1: 7; D2 PAM-2: -6

Results for OC(c1ccccc1)(c1nc(-c2cc3ccccc3o2)cs1)C(F)(F)F (stereo not drawn) ?
D2 ag-1: 9; D2 PAM-2: -4

How did CCc1ccc(NC(=O)c2cc(S(=O)(=O)N3CCCCCC3)ccc2F)cc1 do in these assays?
D2 PAM-1: 15; D2 ag-2: 0

Results for O=C(NCCCN1CCCC1=O)Nc1ccc([N+](=O)[O-])cc1 ?
D2 ag-1: -19; D2 PAM-1: 8; D2 antagonist: 35*; D2 PAM-2: -5; D2 ag-2: 0
